From ChEMBL document CHEMBL3988442, “University of Dundee, Small-Polar-MMV Screening Library” (2021) come the findings set out here.

In all, about 48,000 compounds went through this assay and about 13,000 (27%) showed an effect of 50% or more. This is one part of the list.

The subject of the assay is Wolbachia pipientis. The experiment in a line: Anti-Wolbachia Cell-Based Screen. Details: scale not given: in the data most compounds retested in dose-response had high values. Format: functional. Conditions: 5 µM.
With `CCn1c(CNC(=O)Nc2nc(C)c(C)o2)nc2ccccc21`, the “Percent Effect” value came out at 89.34%.

For the compound `COCc1nc(C2CC2)nn1-c1cc(Cl)ccc1OC`, the “Percent Effect” value is recorded as -14.4%.

Take `O=C1N(c2cccc(F)c2)Cc2nc(=O)[nH]n21`: the “Percent Effect” value is listed as -10.2%.

Regarding `CNC(=O)CCNC(=O)Nc1cccc(Cl)c1SC(F)F`, the “Percent Effect” value is given as -9.606%.

As for `Cc1cnc(N2CCC3(CCCN(c4ncc(F)cn4)C3)C2)nc1` (centres undefined), the “Percent Effect” value came to 103%.

Regarding `CCC(=O)N1CCN(c2ccc(C(=O)OC)cc2)CC1C` (centres undefined), the “Percent Effect” value worked out at -6.169%.

With `O=C(NC1(c2nccs2)CCCC1)c1[nH]nc(C2CC2)c1Cl`, the “Percent Effect” value came to -0.1495%.

As to `CC1c2ncc(Cn3cncn3)n2CCN1C(=O)c1cscn1` (centres undefined), the “Percent Effect” value is 89.1%.

As for `CN(C)C(=O)Cc1ccc(NC(=O)NC2CC2)cc1`, the “Percent Effect” value stood at -3.674%.

For `CC(C)n1nc(CNc2ncccn2)c2c1CN(C)CC2.O=C(O)C(F)(F)F.O=C(O)C(F)(F)F.O=C(O)C(F)(F)F`, the “Percent Effect” value is on record as -10.41%.

Take `Cc1nncn1CCNC(=O)C(C)(C)c1cccc(C(F)(F)F)c1`: the “Percent Effect” value is 2.023%.

As for `COc1cccc(-n2cc(-c3ccnc(N[C@H](CO)C(C)C)n3)cn2)c1`, the “Percent Effect” value is on record as 4.852%.

`CCN(CC1=CCN(C)CC1)C(=O)CCOC`: the “Percent Effect” value worked out at 97.45%.

With `CC(NC(=O)NCCCN(C)S(C)(=O)=O)c1cccc(Cl)c1` (centres undefined), the “Percent Effect” value is -5.228%.

As to `Oc1nc(-c2cnccn2)nc2c1CCN(Cc1ccccn1)C2`, the “Percent Effect” value stood at 89.8%.

Consider `CC(C(=O)Nc1ccc2ccccc2c1)N1CCC(n2ccnc2)CC1` (centres undefined), for which the “Percent Effect” value is 14.62%.

Turning to `Cc1nn(C)c(C)c1CC(=O)NCc1cccnc1N1CCOCC1`, the “Percent Effect” value came to 92.54%.

In the case of `O=C(CCc1ccccn1)N1CCSC2(CCCCC2)C1`, the “Percent Effect” value is on record as -3.003%.

As to `CC(=O)NCCNC(=O)c1sccc1Br`, the “Percent Effect” value is on record as 4.913%.

With `CC(C)Oc1ncccc1CNC(=O)N1CCC1c1ccccc1` (centres undefined), the “Percent Effect” value came to -10.96%.

Turning to `CCc1ncc(C(=O)N2CCn3c(CC)nnc3C2)s1`, the “Percent Effect” value was determined as -2.408%.

For the compound `CC1N(c2cnn(C)c2)C(=O)COC12CCN(Cc1ccco1)CC2.O=C(O)C(F)(F)F` (centres undefined), the “Percent Effect” value was determined as 117%.

On to `Cn1cc(Br)cc1C(=O)NC1(C#N)CC1`, for which the “Percent Effect” value is -11.26%.

Consider `CC(C)COC1CCN(C(=O)c2ccc(C(F)(F)F)[nH]c2=O)CC1`, for which the “Percent Effect” value is recorded as 17.18%.

For the compound `CCN(c1ccc(C(=O)N2CCCCC2)cc1)S(=O)(=O)CC`, the “Percent Effect” value is given as 114.5%.

Take `Cc1cc(C(=O)N2CCN(c3ccncc3Cl)CC2)n(C)n1`: the “Percent Effect” value was found to be 77.84%.

In the case of `NC(=O)Cc1csc(NC(=O)C2CSCCC(=O)N2)n1` (centres undefined), the “Percent Effect” value is reported as 2.989%.

As to `CC(=O)Nc1ccc(CNC(=O)CNCc2snnc2C)cc1`, the “Percent Effect” value is -4.998%.

On to `O=C(Nc1ccccc1)C1CN(CC2CCOCC2)CC12CCOCC2.O=C(O)C(F)(F)F` (centres undefined), for which the “Percent Effect” value is given as -3.242%.

Turning to `CCc1nccn1C1CCCN(C(=O)c2cccc3c2OCO3)C1` (centres undefined), the “Percent Effect” value is reported as 115.7%.

Turning to `COC1CCN(C(=O)c2csc(-c3ccccc3F)n2)CC1`, the “Percent Effect” value is 15.42%.

Consider `Cc1nc(-c2ccccc2C)n(CC(=O)NC(C)C)n1`, for which the “Percent Effect” value is -16.1%.

`COCCN1C(=O)[C@]2(CC[C@@H]3CN(S(=O)(=O)CC(C)C)C[C@@H]32)N=C1C`: the “Percent Effect” value is given as -14.47%.

As to `COc1ccccc1OCCN1CCC(N2CCNC2=O)CC1`, the “Percent Effect” value is reported as -7.605%.

For the compound `CCOCC1CN(CCc2ccccc2)Cc2c1cnn2C` (centres undefined), the “Percent Effect” value stood at 9.007%.

With `CC(C)C(NCc1ccc(Cn2cncn2)cc1)c1ccccc1` (centres undefined), the “Percent Effect” value is given as 124.9%.

As for `COc1coc(C(=O)Nc2ccncc2)cc1=O`, the “Percent Effect” value amounted to 119.4%.

As to `O=C(NCCNc1ncccn1)C1CCN(c2ncccn2)CC1`, the “Percent Effect” value is -3.346%.

With `COC(=O)CC(NC(=O)c1cccc(CS(C)(=O)=O)c1)c1cccs1` (centres undefined), the “Percent Effect” value is recorded as 18.46%.

On to `CC(NC(=O)NCCCn1cccn1)c1ccc2c(c1)NC(=O)CO2` (centres undefined), for which the “Percent Effect” value is given as -10.21%.

Regarding `CC(C)Cc1cc(C(=O)N2CCCN(c3cccnn3)CC2)[nH]n1`, the “Percent Effect” value is -1.538%.

In the case of `COC(C)C(=O)NS(=O)(=O)c1cccc2cc(C)cnc12` (centres undefined), the “Percent Effect” value is reported as -12.97%.

`CN1CC2(CCN(Cc3cccc(C#N)c3)CC2)CC1=O`: the “Percent Effect” value is given as 2.767%.

Regarding `O=C1CCCN1CCc1noc(-c2ccsc2)n1`, the “Percent Effect” value is 1.002%.

As for `COCCNC(=O)Nc1ccc(C(=O)N2CCSCC2)cc1C`, the “Percent Effect” value is -68.32%.

Regarding `CCOCC(O)CN1CCN(C(=O)CC(C)(C)C)CC1` (centres undefined), the “Percent Effect” value is 2.808%.

As to `O=C(NC1CC1)c1ccc(SCc2cscn2)cc1`, the “Percent Effect” value is reported as -37.4%.

For the compound `CCc1cc(NC(=O)c2cccc(OCC(F)(F)F)n2)[nH]n1`, the “Percent Effect” value was -13.74%.

For `Cc1nc2cc(C3CCN(C(=O)c4ccccn4)CC3)nn2c(O)c1C`, the “Percent Effect” value was found to be 104%.
